# Laboratory results taken from PMC8384837, “Expanding the binding specificity for RNA recognition by a PUF domain”.
# Columns and labels:
# Experiment in all cases: yeast three-hybrid, YBZ-1, SC-Leu-His + 0.5 mM 3-AT, 4 days
# Conditions in all cases: tags: N-Gal4 AD-HA kept; label: inside an RPR1-promoter hybrid RNA with tandem MS2 sites; ssRNA
# PUM1 PUF domain R1-RTW = PUM1 PUF domain R1-RTW (Homo sapiens, UniProt Q14671 828-1176, S863R;R864T;Q867W)
# In short: (§1)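 Pumilio-1 PUF domain libraries, randomized (NNK) at the three base-contacting residues of each repeat, were co-expressed with matching RNA elements from a centromeric plasmid in strain YBZ-1 (LexA–MS2 coat fusion, HIS3 reporter). Transformants were plated on SC-Leu (input) and SC-Leu-His + 0.5 mM 3-AT (selection) for four days, and repeat regions were PCR-amplified and Illumina-sequenced. The interaction score is the log2 change in variant frequency from input to selection, with pseudocount 1 where absent.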
# PUM1 PUF domain R5-RAG = PUM1 PUF domain R5-RAG (Homo sapiens, UniProt Q14671 828-1176, C1007R;R1008A;Q1011G)
# In short: as §1
# PUM1 PUF domain R5-RRK = PUM1 PUF domain R5-RRK (Homo sapiens, UniProt Q14671 828-1176, C1007R;Q1011K)
# In short: as §1
# PUM1 PUF domain R5-KAG = PUM1 PUF domain R5-KAG (Homo sapiens, UniProt Q14671 828-1176, C1007K;R1008A;Q1011G)
# In short: as §1
# PUM1 PUF domain R3-IFG = PUM1 PUF domain R3-IFG (Homo sapiens, UniProt Q14671 828-1176, C935I;R936F;Q939G)
# In short: as §1
# PUM1 PUF domain R3-PFL = PUM1 PUF domain R3-PFL (Homo sapiens, UniProt Q14671 828-1176, C935P;R936F;Q939L)
# In short: as §1
# PUM1 PUF domain R3-TAQ = PUM1 PUF domain R3-TAQ (Homo sapiens, UniProt Q14671 828-1176, C935T;R936A)
# In short: as §1
# PUM1 PUF domain R3-DYE = PUM1 PUF domain R3-DYE (Homo sapiens, UniProt Q14671 828-1176, C935D;R936Y;Q939E)
# In short: as §1
# PUM1 PUF domain R4-MPV = PUM1 PUF domain R4-MPV (Homo sapiens, UniProt Q14671 828-1176, N971M;H972P;Q975V)
# In short: as §1
# PUM1 PUF domain R2-EWE = PUM1 PUF domain R2-EWE (Homo sapiens, UniProt Q14671 828-1176, N899E;Y900W;Q903E)
# In short: as §1
sequence,measurement,setting,value
GGCUAGAACUAGUGGAUCCCCCGGCGCCCGGCGGCUCGAGCCCGGGUAAGUGUAAAUUGUCUGCAUGCCGCCGGGCGCCAUGCCUGCAGGUCGACUCUAGAAAACAUG,binding signal,PUM1 PUF domain R1-RTW,3 log2 enrichment (interaction score)
GGCUAGAACUAGUGGAUCCCCCGGCGCCCGGCGGCUCGAGCCCGGGUAAGUGUCAAUAGUCUGCAUGCCGCCGGGCGCCAUGCCUGCAGGUCGACUCUAGAAAACAUG,binding signal,PUM1 PUF domain R5-RAG,3.6 log2 enrichment (interaction score)
same,binding signal,PUM1 PUF domain R5-RRK,4.43 log2 enrichment (interaction score)
same,binding signal,PUM1 PUF domain R5-KAG,2.58 log2 enrichment (interaction score)
GGCUAGAACUAGUGGAUCCCCCGGCGCCCGGCGGCUCGAGCCCGGGUAAGUGUAAUUAGUCUGCAUGCCGCCGGGCGCCAUGCCUGCAGGUCGACUCUAGAAAACAUG,binding signal,PUM1 PUF domain R3-IFG,3.79 log2 enrichment (interaction score)
same,binding signal,PUM1 PUF domain R3-PFL,4.55 log2 enrichment (interaction score)
GGCUAGAACUAGUGGAUCCCCCGGCGCCCGGCGGCUCGAGCCCGGGUAAGUGUGAAUAGUCUGCAUGCCGCCGGGCGCCAUGCCUGCAGGUCGACUCUAGAAAACAUG,binding signal,PUM1 PUF domain R5-RAG,0.18 log2 enrichment (interaction score)
same,binding signal,PUM1 PUF domain R5-RRK,1.4 log2 enrichment (interaction score)
GGCUAGAACUAGUGGAUCCCCCGGCGCCCGGCGGCUCGAGCCCGGGUAAGUGUAAGUAGUCUGCAUGCCGCCGGGCGCCAUGCCUGCAGGUCGACUCUAGAAAACAUG,binding signal,PUM1 PUF domain R3-IFG,5.86 log2 enrichment (interaction score)
GGCUAGAACUAGUGGAUCCCCCGGCGCCCGGCGGCUCGAGCCCGGGUAAGUGUAAAUAGUCUGCAUGCCGCCGGGCGCCAUGCCUGCAGGUCGACUCUAGAAAACAUG,binding signal,PUM1 PUF domain R3-TAQ,4.25 log2 enrichment (interaction score)
same,binding signal,PUM1 PUF domain R3-DYE,3.76 log2 enrichment (interaction score)
same,binding signal,PUM1 PUF domain R5-RAG,0.1 log2 enrichment (interaction score)
same,binding signal,PUM1 PUF domain R5-RRK,1.82 log2 enrichment (interaction score)
same,binding signal,PUM1 PUF domain R3-IFG,3.21 log2 enrichment (interaction score)
same,binding signal,PUM1 PUF domain R4-MPV,2.14 log2 enrichment (interaction score)
same,binding signal,PUM1 PUF domain R3-PFL,3.64 log2 enrichment (interaction score)
GGCUAGAACUAGUGGAUCCCCCGGCGCCCGGCGGCUCGAGCCCGGGUAAGUGUAUAUAGUCUGCAUGCCGCCGGGCGCCAUGCCUGCAGGUCGACUCUAGAAAACAUG,binding signal,PUM1 PUF domain R4-MPV,3.02 log2 enrichment (interaction score)
GGCUAGAACUAGUGGAUCCCCCGGCGCCCGGCGGCUCGAGCCCGGGUAAGUGUAAAGAGUCUGCAUGCCGCCGGGCGCCAUGCCUGCAGGUCGACUCUAGAAAACAUG,binding signal,PUM1 PUF domain R2-EWE,3.45 log2 enrichment (interaction score)
GGCUAGAACUAGUGGAUCCCCCGGCGCCCGGCGGCUCGAGCCCGGGUAAGUGUUAAUAGUCUGCAUGCCGCCGGGCGCCAUGCCUGCAGGUCGACUCUAGAAAACAUG,binding signal,PUM1 PUF domain R5-RAG,3.37 log2 enrichment (interaction score)
same,binding signal,PUM1 PUF domain R5-RRK,4.7 log2 enrichment (interaction score)
